GLA spleen mod = alpha-galactosidase A (human) modulation; P06280; human spleen homogenate, 4MU-alpha-Gal fluorescence, 40 min; Potency, µM (top dose mostly 80 µM), hits mostly inhibitors; actives 0.008% (n = 240,000); AID 2107
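Inhibition or activation of alpha-galactosidase in human spleen homogenate is scored by 4-MU fluorescence after 40 min at 37C, pH 5.0, with 1 mM substrate. AC50s come from concentration-response fitted to the Hill equation.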
GAA inh = alpha-glucosidase (human) inhibition; P10253; purified human GAA, 4-MU-alpha-glucoside fluorescence; Potency, µM (series often up to 76.9 µM), hits mostly inhibitors; actives 0.005% (n = 200,000); AID 1466
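Compounds are titrated up to 77 uM against 4 nM human enzyme. Substrate 4-methylumbelliferyl-alpha-D-pyranoside (400 uM) reacts 20 min at room temperature in pH 5.0 buffer; liberated 4-methylumbelliferone is read at 440 nm.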
GAA glycogen mod = alters human alpha-glucosidase cleavage of glycogen | P10253 | recombinant GAA, glycogen substrate, Amplex Red glucose oxidase fluorescence | Potency, µM (series often up to 76.4 µM), usual class: inhibitors | actives 0.38% (n = 300,000);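 further: the screen sought inhibitors and activators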
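qHTS, 1536-well; enzyme 4 nM final; cpd up to 77 uM; substrate bovine liver glycogen 30 ug; 50 mM citrate/phosphate pH 5.0, 0.01% Tween-20; 37 C, 40 min; Amplex Red detection 45 min RT; Hill fit → AC50.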
GAA spleen mod = inhibits or activates alpha-glucosidase in human spleen homogenate | P10253 | human spleen homogenate, 4-MU-alpha-glucoside fluorescence | Potency, µM (highest dose often 79.9 µM), usual class: inhibitors | actives 0.006% (n = 240,000)
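Compounds were titrated against alpha-glucosidase in spleen homogenate at pH 5.0, with 1 mM 4-methylumbelliferyl substrate for 40 min at 37 C. Reactions were quenched with pH 10 NaOH/glycine and fluorescence measured.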
GLA inh pH 4.5 = alpha-galactosidase A (human) inhibition, pH 4.5; activity change, negative = inhibition, % at 105 µM; 230,000 tested, under 10 active; purified enzyme, 4-MU-alpha-Gal fluorescence, pH 4.5
Target sequence (P06280 whole entry, looked up): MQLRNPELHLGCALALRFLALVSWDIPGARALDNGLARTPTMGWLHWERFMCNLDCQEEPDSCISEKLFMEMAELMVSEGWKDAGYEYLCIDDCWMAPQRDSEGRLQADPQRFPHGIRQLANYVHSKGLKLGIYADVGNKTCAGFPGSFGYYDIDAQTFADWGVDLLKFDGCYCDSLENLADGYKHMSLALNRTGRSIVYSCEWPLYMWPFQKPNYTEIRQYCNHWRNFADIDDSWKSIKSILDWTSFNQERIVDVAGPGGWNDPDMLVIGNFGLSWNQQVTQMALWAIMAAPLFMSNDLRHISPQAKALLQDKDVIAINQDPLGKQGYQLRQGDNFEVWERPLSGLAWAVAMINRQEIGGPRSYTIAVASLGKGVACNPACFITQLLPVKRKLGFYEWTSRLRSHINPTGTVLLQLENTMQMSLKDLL
Numbers stand for hits; n = inactive; u = inconclusive; x = no result shown; [ ] = dose if it differs, or a comment. An excerpt weighted towards active compounds, which were near 0.4% of everything screened. The call rests on the fitted dose curve; in most records, active means well fitted curve in the direction sought with a large enough effect; inconclusive means small, poorly fitted or top-dose-only effect, or another doubt; inactive means no such curve, though single readings can be large; an effect the other way counts as inactive or inconclusive.

SMILES	GLA spleen mod	GAA inh	GAA glycogen mod	GAA spleen mod	GLA inh pH 4.5
O=C(N/N=C/C1CCCCC1)c1cc(Cl)ccc1O	n	n	35.5µM	n	n
Cc1cc(=O)oc2cc(OCC(=O)NC(Cc3c[nH]c4ccc(O)cc34)C(=O)O)c(Cl)cc12 (stereo not given)	x	x	7.9µM	x	x
O=C(c1ccccc1F)N1CCN(Cc2nc3sc4c(c3c(=O)[nH]2)CCCC4)CC1	x	x	n	x	x
Cc1cc(C)cc(Nc2nc3c(S(=O)(=O)c4cccc(Cl)c4)nnn3c3ccsc23)c1	x	x	40µM	x	x
CCN(CC)c1ccc(-c2nc3cnccn3c2NC2CCCC2)cc1	n	n	9.9µM	n	n
c1ccc2c(c1)Nc1ccncc1S2	n	x	18µM	n	n
Cc1c(NC(=O)CN2CCN(c3ccc([N+](=O)[O-])cc3)CC2)c(=O)n(-c2ccccc2)n1C	n	n	n	n	n
CCS(=O)(=O)Nc1c(C(=O)OC)[nH]c2ccccc12	n	n	4.47µM	n	n
Oc1ccc(O)c(Cc2nc3ccccc3s2)c1	n	n	5.6µM	n	n
O=C1NC[C@@H](Cc2ccc(O)cc2)N(CC2CCCCC2)C1=O	n	x	n	n	n
COc1ccc(CCNc2nc(N3CCCCC3)nc(N3CCCCC3)n2)cc1OC	n	n	n	n	n
O=C(NCc1ccc(F)cc1)c1ccc(NC(=O)N2CC3CCCN3c3ccccc32)cc1 (stereo not given)	x	x	16µM	x	x
COc1cccc(-c2ccc3ncnc(N(C)C)c3c2)c1	50.1µM	x	x	n	x
COc1ccc2[nH]c3c(c2c1)[C@@H]1CCN2C(=O)CCC[C@H](C3)[C@H]12	x	x	n	x	x
O=C(NCCN1CCCC1)C(c1ccccc1)c1ccccc1	x	x	n	x	x
Oc1ccccc1OCc1nc2ccccc2s1	n	n	n	n	n
Oc1c(Cl)cc(Cl)c2c1NCCC2	n	n	14µM	n	n
O=C(CSc1cn(CCNC(=O)c2cccc(C(F)(F)F)c2)c2ccccc12)Nc1ccc2c(c1)OCCO2	x	x	35.5µM	x	x
COc1ccc(Nc2nc(C)cc(=O)[nH]2)cc1	n	n	n	n	n
C=CCOC(=O)Nc1c(C(=O)OC)[nH]c2ccccc12	n	n	n	n	n
O=C(N/N=C/c1ccc(O)c(O)c1)N/N=C/c1ccc(O)c(O)c1	x	x	1.41µM	x	x
CC(=O)/C(=N/Nc1cccc(C)c1)N1CCOCC1	n	n	18µM	n	n
Nc1ccc(O)cc1C(=O)OCC(=O)C12CC3CC(CC(C3)C1)C2	n	u	16µM	n	n
Oc1ccc2ccccc2c1C1Nc2cccc3cccc(c23)N1	n	n	10µM	n	n
CCCc1cc2c(=O)c(-c3cscn3)c(C(=O)OCC)oc2cc1O	n	n	n	n	n
SMILES	GLA spleen mod	GAA inh	GAA glycogen mod	GAA spleen mod	GLA inh pH 4.5
CC(C)(C)n1cnc2cc(NS(=O)(=O)c3ccc(Br)cc3)ccc21	n	n	n	n	n
Cc1ccc(Cl)cc1N1CCN(Cc2nnnn2Cc2ccco2)CC1	n	u	n	n	n
Cn1cnc([N+](=O)[O-])c1Nc1ccc(O)cc1	n	u	28µM	n	n
CCC(C)NC(=O)C1CCCN(S(=O)(=O)c2ccc3c(c2)CC(C)N3C(C)=O)C1 (stereo not given)	x	x	n	x	x
CN1CCN(S(=O)(=O)c2ccc(NC(=O)c3ccccc3F)cc2)CC1	x	x	n	x	x
CC(C)NC(=O)CN1CCN(Cc2nc(-c3cccs3)no2)CC1	n	n	n	n	n
Cc1cc(=O)[nH]c2ccc(S(=O)(=O)Nc3ccccc3)cc12	x	x	n	x	x
CCCCS(=O)(=O)c1sc2nc(C)cc(C)c2c1N	n	n	n	n	n
CCN(CC)CCNC(=O)CCCCn1c(=S)[nH]c2c([nH]c3ccc(OC)cc32)c1=O	n	n	25.1µM	n	n
CCn1c2ccccc2c2cc(CN3CCN(Cc4cc(OC)ccc4O)CC3)ccc21	n	n	7.9µM	n	n
COc1cccc(Cn2nc(C(=O)O)c3ccccc3c2=O)c1	n	u	n	n	n
Cc1ccc(-c2nc3ncccn3c2Nc2ccccc2C)o1	n	n	u	n	n
c1ccc(-c2ccc(N3CC[C@@]4(CCCNC4)C3)cc2)cc1	n	x	x	n	x
CC(=O)NNC(=O)c1cc2sccc2s1	n	u	n	n	n
CC(=O)Cn1nnc(-c2ccc(C(F)(F)F)cc2)n1	n	x	n	n	n
C=CC[n+]1c(-c2ccc(C)cc2)csc1Nc1ccc(NC(C)=O)cc1	n	n	n	n	n
Cc1ccc(NC(=O)c2nc[nH]c2C(=O)N[C@@H](C)c2ccccc2)cc1	n	x	n	n	n
CCOC(=O)Cn1cnc2c(nnn2-c2ccc(F)cc2)c1=O	x	x	50.1µM	x	x
O=C(COc1cccc(C(F)(F)F)c1)N1CCN(c2ccc(O)cc2)CC1	n	n	2µM	n	u
CCN=c1scc(C)n1/N=C/c1ccc(O)c(O)c1O	n	n	15.8µM	n	n
COc1cccc(CNc2ccc(Br)cn2)c1O	n	n	u	n	n
Cc1nn(-c2ccccn2)c2nc(-c3cccs3)cc(C(=O)N3CCOCC3)c12	n	u	n	n	n
O=C1CC(N2CCc3ccccc32)C(=O)N1c1ccccc1 (stereo not given)	n	x	u	n	n
CC(=O)Nc1cc(C(C)C)c(O)c(C(C)C)c1	n	n	11µM	n	n
Cc1ccc(S(=O)(=O)NC(=O)Nc2c(C)n(C)n(-c3ccccc3)c2=O)cc1	n	n	15.7µM	n	n
SMILES	GLA spleen mod	GAA inh	GAA glycogen mod	GAA spleen mod	GLA inh pH 4.5
Cn1c(-c2ccc3c(c2)OCO3)cnc1NCc1ccccc1	n	n	u	n	n
CCOC(=O)c1ccccc1N1C(=O)CSC1=S	n	n	28µM	n	n
COc1ccc(NC(=S)N(CCN2CCCCC2)Cc2ccco2)cc1	n	u	n	n	n
CC(=O)Nc1ccc(Nc2nnc(-c3ccc(C)c(S(=O)(=O)NCCO)c3)c3ccccc23)cc1	x	x	n	x	x
COC(=O)c1ccccc1NC(=S)N1CCOCC1	x	x	n	x	x
COC(=O)c1ccc([N+](=O)[O-])c(CS(=O)(=O)c2ccc(Cl)cc2)c1	x	x	n	x	x
N#CC1=C(SCC(=O)c2cc3ccccc3oc2=O)NC(=O)C(C#N)C12CCCC2 (stereo not given)	n	n	22µM	n	n
O=C1Cc2cc(S(=O)(=O)N3CCN(c4cccc(C(F)(F)F)c4)CC3)ccc2N1	x	x	9.5µM	x	x
CCOc1ccc2nc(C)cc(Nc3ccc(N4CCOCC4)cc3)c2c1	n	n	n	n	n
Cc1ccc(NS(=O)(=O)c2ccc(CCC(=O)NCc3ccccn3)cc2)cc1	n	n	n	n	n
O=C1c2c(O)cc(O)cc2O[C@H](c2ccc(O)c(O)c2)[C@H]1O	n	n[15.4 µM]	u	n	n
O=C1NCCCC2c3cc(O)c4ccccc4c3OC12N1CCCCC1 (stereo not given)	n	n	25µM	n	n

Assay outcomes from PubChem.
